Bioassay records from PubChem.
USP17 block = inhibitors of human USP17 deubiquitinase | inhibition, % at 50 µM | 47,000 compounds, 6.5% hits | purified USP17, Ub-rhodamine cleavage fluorescence, 3 h | Ubiquitin carboxyl-terminal hydrolase 17-like protein 5 (Homo sapiens), A8MUK1 | AID 1645855, 2021
Target sequence (A8MUK1 whole entry, looked up): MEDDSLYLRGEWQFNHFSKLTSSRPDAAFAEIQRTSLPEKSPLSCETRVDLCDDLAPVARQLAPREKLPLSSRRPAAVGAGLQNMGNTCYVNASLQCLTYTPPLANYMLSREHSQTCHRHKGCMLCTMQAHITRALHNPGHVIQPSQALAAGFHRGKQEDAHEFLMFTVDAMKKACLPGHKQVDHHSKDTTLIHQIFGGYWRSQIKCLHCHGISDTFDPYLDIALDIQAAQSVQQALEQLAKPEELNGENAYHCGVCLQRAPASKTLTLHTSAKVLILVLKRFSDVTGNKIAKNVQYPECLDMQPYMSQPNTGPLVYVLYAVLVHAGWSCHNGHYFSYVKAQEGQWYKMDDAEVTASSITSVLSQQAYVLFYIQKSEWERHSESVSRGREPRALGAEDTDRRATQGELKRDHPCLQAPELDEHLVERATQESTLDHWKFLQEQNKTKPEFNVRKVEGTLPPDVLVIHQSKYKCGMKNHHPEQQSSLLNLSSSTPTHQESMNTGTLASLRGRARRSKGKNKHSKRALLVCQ
USP10 block = inhibitors of human USP10 deubiquitinase. Ubiquitin carboxyl-terminal hydrolase 10 (Homo sapiens), Q14694. purified USP10, Ub-rhodamine fluorescence, 60 min. inhibition, % at 20 µM. 47,000 compounds, 1.1% hits
USP30 block = inhibitors of human USP30 deubiquitinase | purified USP30, Ub-rhodamine cleavage fluorescence | inhibition, % at 25 µM | 47,000 compounds, 5.3% hits | Ubiquitin carboxyl-terminal hydrolase 30 (Homo sapiens), Q70CQ3
USP8 block = inhibitors of human USP8 deubiquitinase; inhibition, % at 20 µM; purified USP8, Ub-rhodamine cleavage fluorescence, 30 min; Ubiquitin carboxyl-terminal hydrolase 8 (Homo sapiens), P40818; 47,000 compounds, 4.2% hits
USP28 inh = inhibitors of human USP28 deubiquitinase | Ubiquitin carboxyl-terminal hydrolase 28 (Homo sapiens), Q96RU2 | purified USP28, Ub-rhodamine cleavage fluorescence, 30 min | inhibition, % at 25 µM | 47,000 compounds, 3% hits | AID 1645857, 2021
Large screens that a line does not name were inactive. This is a sample that favours compounds with a hit; in the whole collection about 14% have one here. No stated cut-off is given here; in the data, active means inhibition above about 30%; inactive means the rest.

COc1ccccc1/C=C(/C(=O)N1CCN(Cc2ccc3c(c2)OCO3)CC1)c1ccccc1	USP30 block 41.8
O=C(c1ccc2c(c1)OCCCO2)N1C2CCC(O)(CC2)C1CN1CCOCC1 (centres undefined)	none
O=C(Nc1sc2c(c1-c1nc3ccccc3[nH]1)CCCC2)c1ccncc1	USP8 block 31
COc1ccc(NC(=O)COC(=O)c2ccccc2OCc2ccc(F)cc2)cc1	none
O=C1COC2(CCN(C(=O)N3CCCC3)CC2)CN1Cc1ccccc1	USP30 block 34
COc1cccc(-n2cnc3cc(C(=O)N4CCCCC4)ccc3c2=O)c1	none
Cc1occ2c1C(=O)c1c(O)ccc(O)c1C2	USP17 block 95, USP10 block 89, USP30 block 57, USP8 block 84, USP28 inh 89
O=S(=O)(c1cccc(C(F)(F)F)c1)N1CCC(c2nc3ncccc3[nH]2)CC1	none
O=C(Nc1ccc2c(c1)CCN2S(=O)(=O)c1ccccc1)Nc1ccc(F)cc1F	USP28 inh 43
O=C(Nc1sc2c(c1-c1nc3ccccc3[nH]1)CCCC2)c1ccccc1[N+](=O)[O-]	USP8 block 32
O=C(NNS(=O)(=O)c1ccc(F)cc1)C1CCN(S(=O)(=O)c2ccccc2)CC1	USP28 inh 31
COc1ccccc1NC(=O)CSc1nnc(-c2ccccn2)n1-c1cc(C)cc(C)c1	USP17 block 34
COC(=O)N1CCC2(CC1)NC(=O)c1ccccc12	none
CCCC(=O)N1CCC2(CC1)Nc1ccccc1NC2=O	USP17 block 70, USP8 block 87
COc1ccc(OC)c(NC(=O)c2sc(-c3ccccc3)nc2C)c1	USP17 block 51, USP30 block 74, USP8 block 42, USP28 inh 44
O=C(c1ccc(F)cc1)N1CCC(C(=O)N2CCN(c3ccc(F)cc3)CC2)CC1	none
O=C(Nc1ccc(F)cc1)c1ccc2c(c1)nnn2CCN1CCOCC1	none
Fc1ccc(Nc2nc(Nc3cccc(F)c3)nc3nccnc23)cc1	USP30 block 61
Cc1ccc(C(=O)OC(C)C(=O)Nc2sccc2C(N)=O)cc1C (centres undefined)	none
COc1ccc(C(=O)Nc2ccc(C)c(S(=O)(=O)N3CCCCCC3)c2)cc1	none
O=C(c1ccncc1)N1CCCC(c2nn(CCOc3ccccc3)c3nccnc23)C1 (centres undefined)	none
COc1cc(-n2c(=O)c3ccccc3n(CC(=O)NCCc3ccccc3)c2=O)cc(OC)c1OC	USP30 block 35
O=C(CSc1nnc(-c2ccccc2F)n1CCc1ccccc1)c1c[nH]c2ccccc12	none
Cc1nc(-c2ccccc2F)sc1C(=O)N1CCC(C(N)=O)CC1	none
COc1cccc(-c2cc(C(F)(F)F)c3c(-c4ccccc4)nn(-c4ccccc4)c3n2)c1	none
O=C(c1ccco1)N1CCN(C(=O)c2cc3c(s2)CN(C2CC2)C3)CC1	none
CCc1nc(N2CCCC2=O)sc1C(=O)Nc1ccccc1	none (no result: USP17 block)
Cc1sc2ncnc(OCC(=O)c3ccc(NC(=O)CC(C)C)cc3)c2c1C	USP8 block 30
Cc1nc(NC(=O)c2nnn(-c3ccc(F)cc3)n2)sc1C	USP17 block 40
CCCc1nc2sc3c(NCCN4CCOCC4)ncnc3c2c2c1CCC2	USP28 inh 80
COC(=O)c1ccc(Nc2cc(C)nc3cc(C(F)(F)F)ccc23)cc1	USP17 block 64, USP30 block 66, USP8 block 35
O=C(c1cccnc1)N(CCc1ccccc1)C1CCN(CCc2ccc(Cl)cc2)CC1	none
CCc1ccc(C2c3c(-c4cc(C)cc(C)c4O)n[nH]c3C(=O)N2Cc2cccnc2)cc1 (centres undefined)	USP8 block 74
CC(=O)[C@H]1c2c(c(O)c3c(O)cccc3c2-c2c3c(c(O)c4c(O)cccc24)C(=O)C[C@](C)(O)[C@H]3C(C)=O)C(=O)C[C@]1(C)O	USP17 block 78, USP8 block 64
CNc1nc2c(c(=O)n1-c1ccccc1)CN(C(=O)c1cccnc1)CC2	none
COc1ccc(-c2nnc(SC(C)C(=O)Nc3cccc(C(C)=O)c3)n2C2CCCCC2)cc1OC (centres undefined)	none
O=C(NCCc1c[nH]c2ccc(F)cc12)C(=O)Nc1cccc2ncccc12	USP17 block 45
O=C(O)C1=CC(/C=C/c2ccccc2)n2ncc(C(=O)Nc3ccc(F)cc3)c2N1 (centres undefined)	USP8 block 41.5
O=C1CC(c2ccc(O)cc2)c2c(nc(-c3ccccc3)[nH]c2=O)N1 (centres undefined)	USP17 block 35 (no result: USP30 block, USP28 inh)
CC(C)NC(=O)C1CCN(c2ccc(SCC(=O)Nc3ccccc3Cl)nn2)CC1	USP30 block 34
CCN(Cc1ccccc1)c1nc2ccccc2nc1NS(=O)(=O)c1cc([N+](=O)[O-])ccc1C	USP17 block 34
CC(Sc1nnc(-c2ccccc2F)n1CCc1ccccc1)C(=O)N(C)c1ccccc1 (centres undefined)	none
O=C(Nc1ccccc1C(F)(F)F)N1CCC(c2nc(-c3cccs3)no2)CC1	none
c1ccc(-c2nc3sc4c(NCc5ccccn5)ncnc4c3c3c2CCC3)cc1	none
O=[N+]([O-])c1cccc(-c2nc3c4cnn(-c5cccc(Cl)c5)c4ncn3n2)c1	none
CCC(Oc1ccccc1)C(=O)Nc1cc(S(=O)(=O)N2CCCCC2)ccc1Oc1ccccc1 (centres undefined)	none
O=C(CSc1nnc(-c2cnccn2)n1Cc1ccco1)Nc1cccc(F)c1	none
O=C(COC(=O)c1ccccc1NS(=O)(=O)c1ccc2c(c1)OCCO2)c1ccc([N+](=O)[O-])cc1	none
Fc1ccc(-c2cnc(N3CCOCC3)nc2)cc1	none
Cc1ccccc1Cn1ccc(NC(=O)c2noc(C)c2[N+](=O)[O-])n1	USP28 inh 75
COc1ccccc1CNC(=O)c1nnn(-c2ccc(Cl)cc2)n1	USP30 block 35
CCCCc1nc2sc3c(NCc4ccccn4)ncnc3c2c2c1CCC2	USP28 inh 43
CN1C[C@@]23CN(C(=O)c4cccc(Cl)c4)C[C@@H](C[C@@H]2S1(=O)=O)O3	none
Cn1nc(C2CCCN(Cc3ccccc3F)C2)c2nccnc21 (centres undefined)	none
COc1ccc(NC(=O)c2cnc(N3CCCCC3)nc2C)cc1OC	USP28 inh 44.3
COc1cccc(F)c1-c1nc(C)c(C(=O)NCc2ccccc2)s1	none
CCc1ccc(C(=O)COc2ncnc3sc(C)c(C)c23)cc1	none
CCCn1c(=O)c2sccc2n2c(CCC(=O)NCCC3=CCCCC3)nnc12	none
C=C1C([C@@]2(C)[C@@H](OC(C)=O)CC(=O)O[C@](C)(COC(C)=O)[C@@H]2CC(=O)OC)[C@@H](OC=O)[C@H](OC(=O)C(O)C(C)CC)[C@@]2(C)[C@H](c3ccoc3)CC(=O)[C@]12O (some centres undefined)	none
Cc1ccc(CS(=O)(=O)c2cn(CC(=O)NCc3ccco3)c3ccccc23)cc1	USP17 block 37, USP8 block 34
